Data published in PubChem BioAssay (Tox21).
Inconclusive results are not listed. Unmarked numbers belong to inactive results. Calls of active or inactive are those of the source. The call rests on the fitted dose curve; in most records, active means well fitted inhibition curve with a large enough effect in the repeat runs; inconclusive means weak or mixed curves, or effect the other way; inactive means no such curve, though single readings can be large or run the other way.

assay: qHTS assay to identify small molecule antagonists of the retinoic acid receptor (RAR) signaling pathway (AID 1159552; further: nearly all actives have a fitted effect of over 50% in size); details: C3RL4 RARE luciferase reporter, retinol-stimulated, 6 h; series mostly up to 92.4 µM; activity, negative = inhibition: at the top concentration
Excerpt: National Center for Advancing Translational Sciences [NCATS]
NIH Chemical Genomics Center [NCGC]
U.S. Environmental Protection Agency [EPA]
National Institutes of Environmental Health Sciences [NIEHS]
National Toxicology Program [NTP]
U.S. Food and Drug Administration [FDA]
All-trans Retinoic acid (atRA) is the potent natural metabolite of retinol and plays an important role in normal embryonic development and maintenance of cellular phenotype in adult animals. atRA is the activating ligand for the retinoic acid receptors (RARs) which form heterodimers with retinoid X receptors (RXRs) on the retinoic acid response element (RARE). Through activation of the RAR/RXRs nuclear receptors, atRA regulates the transcription of a large number of protein-coding genes and regulatory RNAs. Intracellular levels of atRA are controlled by the retinol signaling pathway (RSP) that regulates the biosynthesis and catabolism of atRA to maintain physiological levels. Chemicals that interfere with the RSP can cause abnormal intracellular levels of atRA and therefore are potential developmental toxicants. To assess compounds for the potential adverse effect on embryonic development through interfering with retinol signaling, a cell-based RARE luciferase reporter gene assay was used. C3RL4 cell line (OARSA/CFSAN/FDA, Laurel, MD) was used to screen Tox21 10K compound library for identifying inhibitors of the RSP.
Tox21 Assay Protocol Summary:
C3RL4 cells were seeded at 1,000/well in 4 uL of assay medium into white solid 1,536-well tissue culture plates (Greiner Bio-One North America Inc. Monroe, NC) using a Multidrop Combi (Thermo Scientific, Waltham, MA) dispenser. After incubation at 37 C and 5% CO2 for an overnight, 23 nL of compounds dissolved in DMSO, positive control or DMSO only were transferred by a Pintool station (Kalypsys, San Diego, CA). One ul of 1 uM (final concentration) of Retinol was added right after the compound addition by using a Flying Reagent Dispenser (FRD) (Aurora Discovery, San Diego, CA). After 6 hr incubation at 37 C and 5% CO2, 5 uL of Amplite Luciferase reagent (AAT Bioquest Inc. Sunnyvale, CA) was added to each assay plate using an FRD. Luminescence was quantified on a ViewLux plate reader (PerkinElmer, Waltham, MA) after 30 min incubation at room temperature.
On the % scale 0 is the no-effect control and ±100 the full control effect; potency means the concentration at half of the fitted maximal effect.

SMILES	activity, negative = inhibition	Potency
CCCCCCCCCCC(=O)O	10%	
CN(C(=O)CN(CCO)CC(=O)N(C)C(C)(C)Cc1ccccc1)C(C)(C)Cc1ccccc1		29.8 µM (active)
O=C1NC(=O)c2cc([N+](=O)[O-])ccc21	-3.1%	
O=C(CCCN1CC=C(n2c(=O)[nH]c3ccccc32)CC1)c1ccc(F)cc1	-10.1% [at 42.5 µM]	
CCCCCCCCCI	22.5%	
CN1C(C(=O)Nc2ccccn2)=C(O)c2sccc2S1(=O)=O	142% [at 42.5 µM]	
Cc1cccc(O)c1N	46.2%	
O=C(O)CCC(=O)C(=O)O	-1.78%	
CC(=O)Oc1ccc([N+](=O)[O-])cc1CCl	-3.09%	
CC(=O)OCCN(CCOC(C)=O)c1ccc(N=Nc2ccc([N+](=O)[O-])cc2C#N)cc1	12%	
O=C(O)C[C@H](NC(=O)OCc1ccccc1)C(=O)O	7.63%	
COc1ccccc1N1CCN(CC(O)COc2cccc3ccccc23)CC1 (stereo not given)		26.6 µM (active)
CC(C)Nc1cccnc1N1CCN(C(=O)c2cc3cc(NS(C)(=O)=O)ccc3[nH]2)CC1	0.947% [at 42.5 µM]	
C[C@H]1C[C@H](O)c2ccsc2S1(=O)=O	-0.622% [at 42.5 µM]	
CCCCCCC(C)(C)C(=O)O	-13%	
O=c1c(O)c(-c2ccc(O)cc2)oc2cc(O)cc(O)c12		inactive
C=C(C)CCCC(C)CCO (stereo not given)	-0.174%	
CC1(CN2CCC(n3c(=O)[nH]c4ccccc43)CC2)OCc2ccccc2-n2cccc21 (stereo not given)		29.8 µM (active)
NC(=O)c1ccncc1	-3.62%	
C=Cc1ccc(S(=O)(=O)O)cc1	-4.23%	

SMILES	activity, negative = inhibition	Potency
CCCCCCCCCCCCCCN(CCO)CCO		30.6 µM (active)
Oc1c(I)cc(I)c2cccnc12	-8.24% [at 42.5 µM]	
Cc1cc(=O)c2c(O)c3c(O)cc(=O)c4c3c3c(cc(O)c1c23)C(C)(C)C=4O	-5.37% [at 19 µM]	
CC[C@]1(O)C[C@H]2CN(CCc3c([nH]c4ccccc34)[C@@](C(=O)OC)(c3cc4c(cc3OC)N(C=O)[C@H]3[C@@](O)(C(=O)OC)[C@H](OC(C)=O)[C@]5(CC)C=CCN6CC[C@]43[C@@H]65)C2)C1		0.168 µM (active)
COc1cc(C(=O)NCCCCCC(=O)O)cc(OC)c1OC	7.33% [at 42.5 µM]	
CC1=Nc2ccc3ccccc3c2C1(C)C	7.32%	
Cc1ccccc1N=C(N)Nc1ccccc1C	13.2%	
CCOc1cccc(-n2cc(C(=O)N3CCN(c4cc(C(=O)O)c5ccccc5c4)CC3)nc2-c2ccc(C)cc2)c1	7.81%	
O=C1c2ccccc2C(=O)N1CCc1noc(-c2ccc(CN3CCCCCC3)s2)n1	11.4%	
CCCCC(CC)COP(=O)(O)O (stereo not given)	-0.294%	
CCCCN(CCN(CCCC)C(=O)N1CCOCC1)C(=O)N1CCOCC1	-111% [at 42.5 µM]	
O=C(O)c1cccc(-c2noc(-c3ccccc3F)n2)c1		0.422 µM (active)
NNC(=O)CP(=O)(c1ccccc1)c1ccccc1	255% [at 42.5 µM]	
Clc1cc(Cl)nc(Cl)n1	-4.93%	
Nc1nnc(-c2ccc([N+](=O)[O-])o2)o1	-8.71%	
C1C[C@@H]2[C@H]3CC[C@H](C3)[C@@H]2C1	-2.63%	
CC1=C(Br)C(=O)C(Br)=C/C1=C(/c1ccccc1S(=O)(=O)O)c1cc(Br)c(O)c(Br)c1C		20.8 µM (active)
Oc1cc2c(cc1O)[C@H]1c3ccc(O)c(O)c3OC[C@@]1(O)C2	271%	
OC[C@H]1O[C@@H](n2cnc3c(=S)nc[nH]c32)[C@H](O)[C@@H]1O	138% [at 42.5 µM]	
CO/N=C(/C(=O)N[C@@H]1C(=O)N2C(C(=O)O)=C(COC(N)=O)CS[C@H]12)c1ccco1	-0.469%	
